# Sampled rows, rich in hits. Any-hit rate of the full collection: about 19%.
# HT1080NT lethal = kills 2HG-producing HT-1080-NT fibrosarcoma cells. AID 686970. HT-1080-NT fibrosarcoma viability, CellTiter-Glo ATP luminescence, 48 h. Potency, µM (series often up to 46.1 µM), inactives show top-dose activity, negative = less viability, usual class: cytotoxic. hit rate 1.6% among 360,000;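 further: NT is the 2HG producing partner of a matched IDH1 knockdown line; potency means the concentration at half of the fitted maximal effect; 0% = DMSO-treated cells and -100% = media-only wells without cells; nearly all actives have a fitted effect of over 55% in size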
#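 Compounds were tested in concentration-response format on HT-1080-NT cells for 48 hours at 37 degrees C. Cell viability came from CellTiter-Glo luminescence; curves were classified by r2, response magnitude and activity.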
# uPA generation = cell surface uPA generation inhibition; cell surface uPA generation assay, qHTS; Potency, µM (highest dose often 38.3 µM), for the others: top-dose activity change, negative = inhibition, usual class: inhibitors; hit rate 0.31% among 330,000; active means well fitted inhibition curve with a large enough effect; inconclusive means small, poorly fitted or top-dose-only effect; inactive means no such curve, though single readings can be large or run the other way; tested in mouse RAW 264.7 cells; further: potency means the concentration at half of the fitted maximal effect; nearly all actives have a fitted effect of over 55% in size
# IL1B secr inh = inhibitors of inflammasome signaling (IL-1 beta secretion). THP-1 LPS/ATP IL-1B secretion, AlphaLISA, 16 h; hits give low values. activity change, % at 57.5 µM. hit rate 4.7% among 360,000. AID 743279; in the data active means activity change below about -50%; inconclusive means mostly about -30% to -49%
#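 THP-1 cells pretreated 1 hr with compounds (up to 57.5 uM final), then stimulated with LPS (250 ng/mL final) plus ATP (1.25 mM final); secreted IL-1B measured by AlphaLISA after 16 hr, decreased signal indicating inhibition.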
# DT40 TDP1 no CPT = qHTS for Inhibitors of human tyrosyl-DNA phosphodiesterase 1 (TDP1): qHTS in cells in absence of CPT | AID 686978, 2013 | hit rate 15% among 420,000 | Potency, µM (titrated, usually from 46.2 µM), for inactives: at the top dose activity change, negative = growth inhibition, most hits filed as inhibitors | DT40 Tdp1-/- hTDP1 cells, no CPT, ATP luminescence, 48 h; further: potency means the concentration at half of the fitted maximal effect; nearly all actives have a fitted effect of over 55% in size
#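 Stably hTDP1-transfected Tdp1-null chicken DT40 cells were treated with library compounds minus camptothecin and grown for at least 48 hr at 37 °C, after which cellular ATP was quantified by luminescence.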
# HT1080 IDH1KD tx = HT-1080 IDH1 knockdown cell toxicity (counter line) | hit rate 2% among 360,000 | AID 686971 | Potency, µM (titrated, usually from 46.1 µM), without a hit: at the highest dose activity, negative = toxicity, most hits filed as cytotoxic | HT-1080 IDH1 knockdown viability, ATP luminescence, 48 h;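 further: potency means the concentration at half of the fitted maximal effect; 0% = DMSO wells and -100% = cell-free medium wells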
#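 After a 2 h attachment period, IDH1KD HT-1080 cells took pin-transferred compound for 48 h at 37 °C; ATP-based luminescence after 10 min room-temperature reagent incubation reported viability.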
# DT40 TDP1 CPT = DT40-hTDP1 cell growth loss with CPT; hit rate 12% among 420,000; Potency, µM (series often up to 46.2 µM), for the others: at the highest dose activity change, negative = growth inhibition, usual class: inhibitors; AID 686979; chicken DT40 Tdp1-/-;hTDP1 cells + 20 nM CPT, ATP luminescence, 48 h; further: potency means the concentration at half of the fitted maximal effect; nearly all actives have a fitted effect of over 55% in size
#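 Chicken DT40 Tdp1-/- cells stably complemented with human TDP1 were seeded at 400 cells/well in medium containing 20 nM camptothecin, exposed to pin-transferred compounds, and grown at 37 °C for at least 48 hr. Viability was read as ATP luminescence.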
# An asterisk follows results filed as active; u = inconclusive; x = no result given; [ ] = remark or other dose. Unless noted, the call rests on the fitted dose curve; in most records, active means well fitted curve in the direction sought with a large enough effect; inconclusive means small, poorly fitted or top-dose-only effect, or another doubt; inactive means no such curve, though single readings can be large; an effect the other way counts as inactive or inconclusive. Unless noted, on the % scale 0 is the no-effect control and ±100 the full control effect.
SMILES,HT1080NT lethal,uPA generation,IL1B secr inh,DT40 TDP1 no CPT,HT1080 IDH1KD tx,DT40 TDP1 CPT
CCOC(=O)Cc1csc(NC(=O)c2ccc(S(=O)(=O)N3CCCC3)cc2)n1,u,4%,-54*,u,-1%[9.24 µM],u
O=S(=O)(c1ccc2c(c1)CCN2)N1CCCC1,0%,19%,0,9%,-6%,-4%
CCOc1ccc(N)c(SSc2cc(OCC)ccc2N)c1,u,-8%,0,5.2µM*,u,2.6µM*
CCCn1c(=O)c(C(=O)Nc2ccccc2N)c(O)c2ccccc21,6%,x,22,u,3%,26µM*
CCNc1ncc2nc(-c3ccc(Cl)cc3)c(=O)n(Cc3ccc(F)cc3)c2n1,x,x,x,-11%,x,u
O=C1c2[nH]nc(-c3ccccc3O)c2C(c2cccc(O)c2)N1Cc1ccco1 (stereo not drawn),-13%,-5%,-22,u,u,u
CCn1c(=O)n(CC)c2cc(N3CCCC3)c(NC(=O)c3cccc(C)c3)cc21,-7%,-5%,u,16µM*,-15%,21µM*
COc1cccc(OC)c1C(=O)Nc1ccc(-c2nc3ncccc3o2)cc1,x,x,x,u,x,-20%
O=C(Nc1nnc(C2=COCCO2)o1)c1cccc(C(F)(F)F)c1,-14%,-23%,4,15µM*,-20%,26µM*
CC(NC(=O)c1ccco1)C(=O)N1CCN(c2ccccc2)CC1 (stereo not drawn),0%,-1%,3,-15%,1%,10%
COCCCNC(=O)C[C@H]1C[C@H](C(=O)N2CCCCC2)[C@@]2(C)c3[nH]c4ccc(Cl)cc4c3CCN2C1=O,0%,-6%,-17,13µM*,-3%,21µM*
COc1ccc(Br)cc1CNC(=O)CSc1cc(=O)n(C)c2ccccc12,x,x,x,2%,x,-3%
Cc1cc(N)c(-n2cc3c(c2-c2ccc(Br)cc2)c(=O)n(C)c(=O)n3C)cc1C,x,x,x,13µM*,x,16µM*
COC(=O)/C(C#N)=C/c1c(N2CCN(c3ccccc3)CC2)nc2ccccn2c1=O,2%,-5%,-7,-25%,1%,17%
COc1ccc(-c2cccc(NS(=O)(=O)c3ccc(C)s3)c2)nn1,x,x,x,16µM*,x,15µM*
CCc1nc2ccccc2nc1N1CCN(S(=O)(=O)c2ccc(Cl)cc2)CC1,12%,4%,-6,u,18%,-5%
CCOC(=O)C1(C)CCN1C(=O)c1cccc(C(F)(F)F)c1 (stereo not drawn),9%,x,29,-26%,11%,-26%
O=C(NCc1ccccc1)c1cccc(NC(=O)C2CCCC2)c1,2%,5%,-8,-40%,1%,u
COCc1ccc(CN2CCCC(CO)(Cc3ccccc3C)C2)o1 (stereo not drawn),-8%,1%,13,u,-7%,-8%
O=C(c1cccc(C(F)(F)F)c1)N1CCOC12CCN(c1ncc(C(F)(F)F)cc1Cl)CC2,-6%,-9%,u,23µM*,-1%,23µM*
Cc1csc(=O)n1CC(=O)Nc1ccc(Cl)c(Cl)c1,-4%,9%,-24,4%,-2%,-29%
COc1ccc(C(=O)Nc2ccc(S(=O)(=O)N3CCCCC3C)cc2)c(OC)c1OC (stereo not drawn),u,-6%,-59*,16µM*,u,18µM*
N#Cc1ccc(CN2CCC3(CC2)CCN(C(=O)c2ccncc2)CC3)cc1,x,x,x,-9%,x,0%
Cc1nc2ccc(C(=O)OC(C)C(=O)c3c(C)[nH]c4ccccc34)cc2nc1C (stereo not drawn),x,x,x,13µM*,x,u
CCOc1c(Br)cc(CNC2CCCCCCC2)cc1OC,-15%,u,-94*,15µM*,-17%,21µM*
SMILES,HT1080NT lethal,uPA generation,IL1B secr inh,DT40 TDP1 no CPT,HT1080 IDH1KD tx,DT40 TDP1 CPT
O=C(O)CN1CCN(Cc2ccc(Cl)cc2)C1=O,8%,-1%,14,4%,4%,-17%
CC1CCN(C(=O)CN2C(=O)NC(c3ccccc3)(c3ccccc3)C2=O)CC1,9%,2%,-14,11%,3%,3%
Oc1cc(O)c(/C=C/c2ccnc3ccccc23)c(O)c1,x,x,x,-18%,x,11%
Cc1ccc(NC(=O)CSc2nnc(CNC(=O)c3ccco3)n2C)cc1C,6%,-17%,8,3%,3%,-11%
CSc1ccc(S(=O)(=O)NCc2ccccc2Cl)cc1,11%,x,31,u,-2%,-29%
COC(=O)CNC(=O)C(=O)OC,x,x,x,-2%[4.12 µM],x,5%[4.12 µM]
Cc1nc(SCC(=O)N(CC(C)C)C2CCS(=O)(=O)C2)c(C#N)c(C)c1C (stereo not drawn),2%,3%,3,-7%,9%,-25%
Cc1ccc(-c2noc(-c3nnn(CC(=O)Nc4cccc(C(F)(F)F)c4)c3N)n2)cc1,x,x,x,2.1µM*,x,2.1µM*

# Bioassay records from PubChem.
